SMILES strings stand for the structures. Several values for one entry are separate records, joined by “and”; a condition that tells them apart may be missing. Equal values may be shown once. Values without a mark were called inactive. Calls come from the whole dose curve; as a rule, active = well fitted activation curve with a large enough effect; inconclusive = small, poorly fitted or top-dose-only effect; inactive = flat fitted curve, though single readings scatter.

Sequence of Peroxisome proliferator-activated receptor alpha (Homo sapiens) (Q07869 whole entry, looked up): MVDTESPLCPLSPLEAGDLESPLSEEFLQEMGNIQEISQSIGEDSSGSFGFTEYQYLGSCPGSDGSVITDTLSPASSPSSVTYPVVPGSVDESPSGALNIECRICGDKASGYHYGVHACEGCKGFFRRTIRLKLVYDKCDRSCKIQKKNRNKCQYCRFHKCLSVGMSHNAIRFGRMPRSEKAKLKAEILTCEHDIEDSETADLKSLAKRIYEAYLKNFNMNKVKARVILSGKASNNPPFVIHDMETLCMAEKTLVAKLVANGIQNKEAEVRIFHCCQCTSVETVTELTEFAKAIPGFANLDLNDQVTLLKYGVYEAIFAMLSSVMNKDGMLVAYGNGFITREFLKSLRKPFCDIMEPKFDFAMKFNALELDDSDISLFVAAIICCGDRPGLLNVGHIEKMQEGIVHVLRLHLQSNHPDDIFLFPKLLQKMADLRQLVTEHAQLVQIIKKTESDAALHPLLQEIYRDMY

For the assay, the target named is Peroxisome proliferator-activated receptor alpha (Homo sapiens) (UniProt Q07869). The experiment in a line: qHTS assay for small molecule agonists of the peroxisome proliferator-activated receptor alpha (PPARalpha) signaling pathway (AID 651778). Note: % of control where 0% means no effect. The note with it: PathHunter PPARalpha complementation, chemiluminescence, 6 h; active compounds read high. The source says:
National Center for Advancing Translational Sciences [NCATS]
NIH Chemical Genomics Center [NCGC]
U.S. Environmental Protection Agency [EPA]
National Institutes of Environmental Health Sciences [NIEHS]
National Toxicology Program [NTP]
The Peroxisome proliferator-activated receptors (PPARs) are lipid-activated transcription factors of the nuclear receptor superfamily with three distinct subtypes (alpha, garmma and beta/delta). All these subtypes heterodimerize with retinoid X receptor and have different physiological functions. PPARalpha is highly expressed in tissues with high rates of mitochondrial fatty acid oxidation, such as liver, heart, muscle, kidney and cells of the arterial wall. PPARalpha is a major regulator of lipid metabolism and energy homeostasis.
A cell based assay was used to identify activators of PPARalpha. The assay detects binding of a ligand to PPARalpha leading to its activation, translocation and complementation thus forming a functional enzyme capable of hydrolyzing the substrate molecule and generating chemiluminescent signal.
2,000 cells in 6 uL/well were dispensed into white wall/solid bottom 1536-well plates using a Multidrop Combi (Thermo Scientific) dispenser. After incubation 37 C and 5% CO2 overnight, 23 nL compound or DMSO only were transferred by a pin tool. The plates were incubated for 6 hr at 37 C and 5% CO2. 3 ul PathHunter detection reagent (Discoverx) was then added to each well and following 60 min incubation at room temperature, chemiluminescence was quantified on a ViewLux CCD-based plate reader.
Background: Quantitative high-throughput screening tests each substance at several concentrations.
Consider `Cc1ccco1`, for which the max response was -4.89%.

`CCCC(C)CO` (stereo not given): the max response is -5.48%. The result for `CCCCOCCOCCOCCCC` reads -5.07%; that for `CC(=O)c1nccs1`, -1.62%; that for `Nc1ccc(F)cc1F`, 7.65%. The result for `CCCCC(C=O)CC` (stereo not given) reads -5.44%; that for `CC/C=C1/OC(=O)c2ccccc21`, -2.48%. The result for `N#CC1(O)CCCCC1` reads -1.44%; that for `CC(=O)Nc1ccccc1C`, -1.36%. Consider `C1CCOC1`, for which the max response is -1.78%. The result for `CC(C)=C1CCC(C)CC1=O` (stereo not given) reads -4.55%; that for `O=C1CCC(=O)O1`, 3.38%; that for `Clc1ccccn1`, -1.35%. The result for `O=C(Cl)c1cccc([N+](=O)[O-])c1` reads -2.24%. The result for `CC(=O)c1ccc([N+](=O)[O-])cc1` reads -2.88%; that for `CCCCN(CCO)CCCC`, -1.07%.

On to `CC(C)=CCl`, for which the max response was 0.634%.

Turning to `Cc1ccc(Cl)cc1`, the max response was -0.102%. The result for `Cc1ccccc1C#N` reads -1.24%; that for `CNc1ccccc1`, -7.07%; that for `CNC(=O)c1ccccc1`, -1.17%. With `NC(=O)CCCCC(N)=O`, the max response is -1.94%. The result for `Cc1cc(C2(c3cc(C)c(O)cc3C)OS(=O)(=O)c3ccccc32)c(C)cc1O` reads -10.4%.

`C=CCOC(=O)CCCCCCCC`: the max response was -0.94%. The result for `Cc1ccc(C#N)cc1` reads 0.216%; that for `CC1=C(/C=C/C(C)=C/C=C/C(C)=C\C=O)C(C)(C)CCC1`, 1.33%; that for `c1ccc(Nc2ccccc2)cc1`, -3.04% and -2.25%. The result for `CCCCCNCCCCC` reads -4.45% and 0.112%; that for `Cc1ccc([N+](=O)[O-])c(N)c1`, -3.68%. The result for `Cc1ccccc1C=O` reads -2.49%; that for `N#CCc1ccccc1[N+](=O)[O-]`, -3.4%; that for `C/C=C(/C)C#N`, -2.14%. As for `O=C(O)CN(CC(=O)O)CC(=O)O`, the max response was 0.802% and -1.95% and -0.798%.

In the case of `Nc1cc(S(=O)(=O)O)ccc1O`, the max response is -7.35%. The result for `CCNc1ccccc1` reads -1.14%; that for `O=C(O)c1ccc(Cl)c(Cl)c1`, -5.43%; that for `Cc1ccc2ncccc2c1`, -2.02%. The result for `c1ccc2c(c1)Oc1ccccc1S2` reads -0.0488%. With `Nc1cccc(N)c1`, the max response was -0.676%. As for `Cc1ccc2c(c1[N+](=O)[O-])C(=O)c1ccccc1C2=O`, the max response was -3.62%.

For the origin of these results see PubChem BioAssay (NCATS).
